Hits are enriched below; roughly 1.3% of the tested compounds scored in any of these assays.
Mtb bLac sens: beta-lactam sensitization of Mtb H37Rv; M. tuberculosis H37Rv growth with meropenem, percent inhibition; inhibition, % at 25 µM; actives 0.27% (n = 330,000); call rule not given here;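 note: growth measured after seven days incubation then overnight dye step; 0% = bacteria only wells and 100% = bacteria with antibiotic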
MazF activator: activators of E. coli MazEF toxin-antitoxin RNase. P0AE70. FAM/BHQ RNA-DNA oligo cleavage fluorescence, 5 h. activation, % at 20 µM. actives 0.32% (n = 350,000). AID 504720; in the data active = activation above about 50%
Target sequence (P0AE70 whole entry, looked up): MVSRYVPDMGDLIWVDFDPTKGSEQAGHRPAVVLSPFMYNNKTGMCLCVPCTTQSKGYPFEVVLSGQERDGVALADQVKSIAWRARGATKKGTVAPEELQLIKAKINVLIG
Sa RN4220 lethal: kills Staphylococcus aureus RN4220; inhibition, % (test concentration not listed); AID 1259311; actives 0.33% (n = 330,000); S. aureus RN4220 growth, OD600, 16 h; in the data active = inhibition above about 85%;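 note: plate controls were untreated cells for no effect and reference antibiotic for full effect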
Sa ugtP lethal: kills S. aureus RN4220 lacking UgtP; S. aureus RN4220 ugtP deletion, OD600 growth, 16 h; growth inhibition, % (concentration not given with the values); actives 0.54% (n = 330,000); in the data active = growth inhibition above about 68%;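 note: plate controls were untreated wells for no effect and antibiotic for full effect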
CCHF vOTU inh: CCHFV vOTU protease inhibition; Pep-AMC fluorescence; inhibition, % at 11.5 µM; actives 0.55% (n = 370,000); AID 651958; in the data active = inhibition above about 30%; note: 0% = vehicle wells with enzyme and 100% = no enzyme wells
SARS 3CLpro inh: SARS-CoV 3CLpro protease inhibition | actives 0.14% (n = 290,000) | AID 1706 | recombinant SARS-CoV 3CLpro, quenched FRET peptide cleavage | inhibition, % at 6 µM; in the data active = inhibition above about 12%
Numbers without * were called inactive; ? = inconclusive; . = not tested or not shown; + = active, no number.

SMILES	Mtb bLac sens	MazF activator	Sa RN4220 lethal	Sa ugtP lethal	CCHF vOTU inh	SARS 3CLpro inh
COC(=O)NN=Cc1cc(Cl)cc(Cl)c1OCc1ccc(F)cc1	.	.	4	-5	.	.
O=C1N=c2ccccc2=C1c1c(O)[nH]c2c(C(F)(F)F)cccc12	8	3	96*	98*	-12	-2
O=C1CCCCC=CCC(CC(=O)N(CCO)Cc2ccccc2)C(=O)NCC(c2ccccc2)O1 (configuration not stated)	.	.	3	1	.	.
CCOC1OC(C(=O)N2CCN(C)CC2)=CC(C(C)(C)C)C1CCCO (configuration not stated)	.	.	4	-1	.	.
O=C(CNS(=O)(=O)c1ccccc1Br)OCC(=O)N1CCc2ccccc21	-3	0	9	3	7	0
Cc1ccc[n+](-c2[nH]c(=O)sc2C=N/N=C(\[O-])CCn2c3ccccc3c3ccccc32)c1	.	.	3	-4	.	.
COc1ccc(Cc2nnc(SCC(=O)Nc3ccc(C)cc3)n(N)c2=O)cc1	-6	7	-3	-1	30*	.
COc1ccc(C=NNC(=O)c2nnn(-c3nonc3N)c2CN(C)c2ccccc2)cc1	.	.	4	3	.	.
COc1ccc(CN2CCC(=O)N(C(CO)c3ccccc3)CC2)cc1 (configuration not stated)	.	.	2	-1	.	.
COc1ccc(C(=O)Nc2nc(C)c(C(C)=O)s2)cc1S(=O)(=O)N1CCOCC1	-2	69*	4	1	21	.
CC1c2cccc(O)c2C(O)=C2C(=O)C3(O)C(O)=C(C(N)=O)C(=O)C(N(C)C)C3C(O)C21 (configuration not stated)	.	.	98*	100*	.	.
O=S(=O)(c1ccc(NC(=S)NN=Cc2cccc(Oc3ccccc3)c2)cc1)N1CCOCC1	.	.	2	18	.	.
ON=C1CC2(Cc3nonc31)OCCO2	.	.	5	4	.	.
Cc1cc([N+](=O)[O-])nn1CCCC(=O)Nc1cc(Oc2ccccc2)cc([N+](=O)[O-])c1	99	5	2	-16	8	-2
Cc1cccc(C=Cc2nc3ccccc3c(=O)n2Cc2ccccc2)c1	.	.	-3	1	.	.
CCN1/C(=C/c2ccc3cc(C)ccc3[n+]2CC)Sc2cc(C)ccc21	.	75*	100*	100*	1	-17
Cc1ccc(Nc2ncnc3c2oc2ccccc23)cc1	6	4	3	-14	-3	0
CCOC(=O)c1c(NS(=O)(=O)c2ccc(Br)cc2)sc2c1CCC2	89	-5	112*	98*	22	4
CSc1ccc(C=NNc2ccc(S(=O)(=O)Nc3ccccc3C(=O)O)cc2[N+](=O)[O-])cc1	45	-32	2	40	-1	.
CCCCCCCCOC(=O)c1c(CSC(=N)N)n(C)c2cc(Br)c(OC(C)=O)cc12	94	-12	100*	101*	27	7
Oc1[nH]c(N=C2N=c3ccccc3=N2)c2ccccc12	5	56*	5	20	4	0
CC1C=C(C(=O)N2CCN(Cc3ccc4c(c3)OCO4)CC2)OC(OCc2ccc(CO)cc2)C1 (configuration not stated)	.	.	7	5	.	.
CCCCCCCCCn1c2c(c(=N)c3c1CCC3)CCCC2	.	-20	100*	100*	.	-1
COc1ccc([C@@H]2CC=C(C(=O)O)[C@H](c3ccc(Br)cc3)N2S(=O)(=O)c2ccccc2C)cc1	1	3	25	8	28	.
COc1ccc(-c2c(-c3ccccc3OC)oc3ccccc23)cc1F	12	-2	-5	89*	3	.
SMILES	Mtb bLac sens	MazF activator	Sa RN4220 lethal	Sa ugtP lethal	CCHF vOTU inh	SARS 3CLpro inh
COC(=O)[C@]12C[C@H](CC(=O)NCc3ccccc3)C(=O)N(Cc3ccco3)C1=C[C@H](C(C)C)O[C@@H]2C1CC1	.	.	.	.	11	.
Cc1ccccc1SCC(=O)NNC(=O)c1ccncc1	-9	-3	2	3	3	.
CCN(CC)c1ccc2cc(C(=O)Nc3ccccn3)c(=O)oc2c1	14	+	2	8	-13	2
Clc1cccc(C=NNc2nc(Cl)nc3ccccc23)c1	.	.	4	-13	.	.
CC(=O)OCC1=C(C(=O)O)N2C(=O)[C@@H](NC(=O)CSc3ccncc3)[C@H]2SC1	.	-2	100*	99*	10	.
CN(C)CCSc1nc(-c2ccccc2)nc2c1CCCC2	2	12	2	2	-7	-1
Cc1cccc(N2CCN(C(=O)c3ccc(CS(=O)Cc4cccc(Cl)c4)o3)CC2)c1C (configuration not stated)	2	0	-1	90*	7	5
